About 83,000 compounds went through this panel and 20% of them were active in at least one assay; those are over-represented in the sample as a whole.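 Activity criterion: percent growth below 10, measured after cells in 96-well plates were exposed to a single compound concentration for 48 hours.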 Values without a mark were called inactive. Active and inactive are the calls of the source.

The test system of one assay is SNB-75 CNS. Put plainly: NCI-60 one-dose screen, 48 h (100 = growth as untreated, 0 = no growth, -100 = all killed). The following applies: 10 µM.
For `COc1ccc(C2=CC(c3cc(OC)c(OC)c(OC)c3)NC(=O)N2)cc1OC` (stereo not drawn), the growth is 2.17% (active).
For the compound `O=C(CCl)N(C1CCCCC1)C1CCCCC1`, the growth was 95.7%.
The same measure, in the same setting: in the case of `CNC(=S)NNC(=O)C1CC1` it was 96.5%; in that of `COc1ccc(/C=C(\C#N)c2cc(OC)c3c(c2)OCO3)cc1`, 39.8%.
As to `Cc1ccc2nc(Cl)cc(=O)n2c1`, the growth is 115%.
Still for that read-out and setting: in the case of `O=c1cc(Cc2ccc([N+](=O)[O-])cc2)[nH]c(=O)[nH]1` it was 94.4%; in that of `CC1=C(C#N)C(=O)NC(C)C1` (stereo not drawn), 111%; in that of `CNc1ccc(Br)c2c1C(=O)c1ccccc1C2=O`, 96.7%.
`Cc1ccc(S(=O)(=O)C2=C3C(=C(c4ccccc4)c4ccccc43)CN(S(=O)(=O)c3ccc(C)cc3)C2)cc1`: the growth is 56.1%.
As to `C=C(C)[C@@H]1C[C@@H]2Cc3cc(F)ccc3N1O2`, the growth was 95.9%.
The same measure, in the same setting: the value for `NC(N)=Nc1nc2ccccc2o1` was 111%.
Still for that read-out and setting: in the case of `CC(C)(C)OC(=O)NC(CSCc1ccccc1)C(=O)ON1C(=O)CCC1=O` (stereo not drawn) it was 105%.
In the case of `COc1ccc(CN2CCc3c(Sc4ccccc4)nc(N)nc3C2=O)c(OC)c1`, the growth was 66.5%.
Regarding `COc1cc(/C=C/C(=O)c2ccc(Nc3ncnc4cc(OC)c(OC)cc34)cc2)cc(OC)c1`, the growth is 96.1%.
As for `S=C1CC(=S)NC(=S)N1`, the growth was 92.5%.
Still for that read-out and setting: the value for `COc1ccc2c(c1)[nH]c(=O)c1c3cccc(F)c3cn21` was 76.2%.
On the same count and under the same terms, in the case of `NC1=NN(O)C2=CC([N+](=O)[O-])C=CC2=N1` (stereo not drawn) it was 99.5%.
For `C=C[C@@H]1C[C@@H]2Cc3cc(Cl)ccc3N1O2`, the growth was 93.3%.
Same read-out and setting: in the case of `CN(C)CCCC(C#N)c1ccccc1` (stereo not drawn) it was 88.5%; in that of `C=C1CCC2C3(C)COC(c4ccc(N(C)C)cc4)OC3CCC2(C)C1C/C=C1/C(=O)OCC1O` (stereo not drawn), 73.8%.
On to `COc1ccc(-c2cn(-c3cccc(C(=O)/C=C/c4cc(OC)c(OC)c(OC)c4)c3)c(=O)[nH]2)cc1OC`, for which the growth is 58.2%.
Regarding `C=C[C@@H]1C[C@@H]2Cc3cc(F)ccc3N1O2`, the growth was 99.7%.
On the same count and under the same terms, the value for `COc1ccc2c(c1)cn1c3ccc(OC)cc3[nH]c(=O)c21` was 59.1%; that for `C=C[C@@H]1C[C@H](O)Cc2ccccc2N1` was 102%; that for `NC(=S)N/N=C1\CCCC(C(F)(F)F)C1` (stereo not drawn) was 87.3%.
On to `Cn1c(=O)c2[nH]c(C3CC=CCC3)nc2n(C)c1=O` (stereo not drawn), for which the growth was 93.9%.
Same read-out and setting: the value for `N#C/C(=C1C=C/C(=N/O)C(Cl)=C/1)c1ccc(Cl)cc1` was 89%.
Take `COc1ccc(C(=O)n2nc(/C=C/c3ccc(O)c(OC)c3)cc2/C=C/c2ccc(O)c(OC)c2)cc1`: the growth is -16% (active).
Regarding `C=C[C@@H]1C[C@H](O)Cc2c(C)cc(C)cc2N1`, the growth is 93.6%.
Still for that read-out and setting: the value for `Cn1ncc2c(Sc3ccc(Cl)cc3)ncnc21` was 86.7%; that for `COc1cc(/C=C/c2cc(/C=C/c3ccc(O)c(OC)c3)n(C(N)=O)n2)ccc1O` was -40.9% (active).
Consider `CO[C@H]1NC(=O)N(S(=O)(=O)c2ccc(Cl)cc2)[C@@H]1OC`, for which the growth is 93.6%.
For the compound `COc1ccc2[nH]c(=O)c3c4ccccc4cn3c2c1`, the growth was 56.5%.
On the same count and under the same terms, in the case of `Nc1ncnc2c1c(-c1ccc(Oc3ccccc3)cc1)nn2C[C@@H]1SSC[C@@H]1O` it was 5.33% (active); in that of `C[n+]1c(/C=C/c2c(O)ccc3ccccc23)ccc2ccccc21`, 49.9%; in that of `Cc1ccc(S(=O)(=O)n2cc(C(=O)C(=O)N3CCOCC3)c3ccccc32)cc1`, 104%.
For `COc1ccc2c(c1)[nH]c(=O)c1c3cc(OC)ccc3cn21`, the growth was 74.8%.
As for `C=C[C@@H]1C[C@@H]2Cc3c(C)cc(C)cc3N1O2`, the growth is 95.4%.
Still for that read-out and setting: the value for `C=C[C@@H]1C[C@H](O)Cc2cc(F)ccc2N1` was 87.9%.

The next assay concerns SNB-19 CNS. Described as above. The following applies: 10 µM unless noted.
As for `COc1ccc(C2=CC(c3cc(OC)c(OC)c(OC)c3)NC(=O)N2)cc1OC` (stereo not drawn), the growth was 38.1%.
For `O=C(CCl)N(C1CCCCC1)C1CCCCC1`, the growth is 109%.
For `CNC(=S)NNC(=O)C1CC1`, the growth was 106%.
On the same count and under the same terms, the value for `COc1ccc(/C=C(\C#N)c2cc(OC)c3c(c2)OCO3)cc1` was 37.8%; that for `Cc1ccc2nc(Cl)cc(=O)n2c1` was 105%.
For `O=c1cc(Cc2ccc([N+](=O)[O-])cc2)[nH]c(=O)[nH]1`, the growth was 97%.
Still for that read-out and setting: the value for `CC1=C(C#N)C(=O)NC(C)C1` (stereo not drawn) was 103%; that for `CNc1ccc(Br)c2c1C(=O)c1ccccc1C2=O` was 110%; that for `Cc1ccc(S(=O)(=O)C2=C3C(=C(c4ccccc4)c4ccccc43)CN(S(=O)(=O)c3ccc(C)cc3)C2)cc1` was 82.1%.
Take `C=C(C)[C@@H]1C[C@@H]2Cc3cc(F)ccc3N1O2`: the growth was 105%.
Regarding `NC(N)=Nc1nc2ccccc2o1`, the growth was 99.7%.
`CC(C)(C)OC(=O)NC(CSCc1ccccc1)C(=O)ON1C(=O)CCC1=O` (stereo not drawn): the growth was 106%.
Same read-out and setting: in the case of `COc1ccc(CN2CCc3c(Sc4ccccc4)nc(N)nc3C2=O)c(OC)c1` it was 82%.
The same measure, in the same setting: the value for `COc1cc(/C=C/C(=O)c2ccc(Nc3ncnc4cc(OC)c(OC)cc34)cc2)cc(OC)c1` was 94.9%.
Take `S=C1CC(=S)NC(=S)N1`: the growth is 96.1%.
In the case of `COc1ccc2c(c1)[nH]c(=O)c1c3cccc(F)c3cn21`, the growth is 39.1%.
Regarding `NC1=NN(O)C2=CC([N+](=O)[O-])C=CC2=N1` (stereo not drawn), the growth was 119%.
As to `C=C[C@@H]1C[C@@H]2Cc3cc(Cl)ccc3N1O2`, the growth was 113%.
Regarding `CN(C)CCCC(C#N)c1ccccc1` (stereo not drawn), the growth was 103%.
On the same count and under the same terms, in the case of `C=C1CCC2C3(C)COC(c4ccc(N(C)C)cc4)OC3CCC2(C)C1C/C=C1/C(=O)OCC1O` (stereo not drawn) it was 85.9%; in that of `COc1ccc(-c2cn(-c3cccc(C(=O)/C=C/c4cc(OC)c(OC)c(OC)c4)c3)c(=O)[nH]2)cc1OC`, 108%.
Same read-out and setting: the value for `C=C[C@@H]1C[C@@H]2Cc3cc(F)ccc3N1O2` was 109%.
Still for that read-out and setting: the value for `COc1ccc2c(c1)cn1c3ccc(OC)cc3[nH]c(=O)c21` was 12.3%; that for `C=C[C@@H]1C[C@H](O)Cc2ccccc2N1` was 108%; that for `NC(=S)N/N=C1\CCCC(C(F)(F)F)C1` (stereo not drawn) was 100%.
For `Cn1c(=O)c2[nH]c(C3CC=CCC3)nc2n(C)c1=O` (stereo not drawn), the growth was 100%.
Same read-out and setting: the value for `N#C/C(=C1C=C/C(=N/O)C(Cl)=C/1)c1ccc(Cl)cc1` was 93.6%.
Regarding `COc1ccc(C(=O)n2nc(/C=C/c3ccc(O)c(OC)c3)cc2/C=C/c2ccc(O)c(OC)c2)cc1`, the growth is 12.8%.
On to `C=C[C@@H]1C[C@H](O)Cc2c(C)cc(C)cc2N1`, for which the growth is 109%.
For the compound `Cn1ncc2c(Sc3ccc(Cl)cc3)ncnc21`, the growth is 81.6%.
Turning to `COc1cc(/C=C/c2cc(/C=C/c3ccc(O)c(OC)c3)n(C(N)=O)n2)ccc1O`, the growth was 4.95% (active).
`CO[C@H]1NC(=O)N(S(=O)(=O)c2ccc(Cl)cc2)[C@@H]1OC`: the growth was 103%.
On the same count and under the same terms, the value for `COc1ccc2[nH]c(=O)c3c4ccccc4cn3c2c1` was 27.9%; that for `Nc1ncnc2c1c(-c1ccc(Oc3ccccc3)cc1)nn2C[C@@H]1SSC[C@@H]1O` was 60.7%; that for `C[n+]1c(/C=C/c2c(O)ccc3ccccc23)ccc2ccccc21` was 41.7%.
On the same count and under the same terms, in the case of `Cc1ccc(S(=O)(=O)n2cc(C(=O)C(=O)N3CCOCC3)c3ccccc32)cc1` it was 99.5%; in that of `COc1ccc2c(c1)[nH]c(=O)c1c3cc(OC)ccc3cn21`, 25.8%; in that of `C=C[C@@H]1C[C@@H]2Cc3c(C)cc(C)cc3N1O2`, 113%.
Consider `C=C[C@@H]1C[C@H](O)Cc2cc(F)ccc2N1`, for which the growth is 104%.

For the origin of these results see PubChem BioAssay (NCI).
